According to PMC7862700, “An all-to-all approach to the identification of sequence-specific readers for epigenetic DNA modifications on cytosine”:

Experiments:
Assay in all cases: DAPPL (digital affinity profiling via proximity ligation, sequencing); 10 mM Tris-HCl pH 7.5, 50 mM NaCl, 1 mM DTT, 4% glycerol, room temperature, 30 min; GST-TFs on glutathione beads, 16-mer random dsDNA library, 0.1% formaldehyde crosslink after washing; high values mean tight binding
Conditions in all cases: protein: recombinant; tags: N-terminal GST; dsDNA, one strand shown
[1] = target: T1, ERF (Homo sapiens, UniProt P50548 1-548)
T1 sequence: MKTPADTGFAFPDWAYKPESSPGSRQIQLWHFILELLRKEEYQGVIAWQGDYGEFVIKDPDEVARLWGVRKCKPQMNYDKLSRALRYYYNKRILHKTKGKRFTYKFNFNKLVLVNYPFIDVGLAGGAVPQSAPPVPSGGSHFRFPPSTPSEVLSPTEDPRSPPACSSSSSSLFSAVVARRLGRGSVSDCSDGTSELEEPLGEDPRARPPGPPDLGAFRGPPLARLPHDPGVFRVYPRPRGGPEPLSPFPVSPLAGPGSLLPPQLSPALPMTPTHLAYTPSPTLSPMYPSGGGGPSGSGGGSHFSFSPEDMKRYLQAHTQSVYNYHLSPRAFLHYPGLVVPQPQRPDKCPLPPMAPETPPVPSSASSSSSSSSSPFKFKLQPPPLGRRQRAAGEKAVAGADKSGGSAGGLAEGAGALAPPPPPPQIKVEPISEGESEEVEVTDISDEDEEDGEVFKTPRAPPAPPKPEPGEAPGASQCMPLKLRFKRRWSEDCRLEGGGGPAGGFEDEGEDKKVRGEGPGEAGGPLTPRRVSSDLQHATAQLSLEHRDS
Method in brief: (§1)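 Binding signal is given per hexamer as its read frequency for a factor divided by its frequency in the tag-only sample. GST-fused human transcription factors were expressed in yeast, captured on glutathione beads, barcoded with DNA and pooled with that sample, then incubated with 200 nmole of a 16-mer random double-stranded DNA library in Tris/NaCl/DTT/glycerol buffer for 30 min at room temperature. The pools were then washed, crosslinked, proximity-ligated, amplified by PCR and sequenced on an Illumina NextSeq500.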

[2] = target: T2, ETV3L (Homo sapiens, UniProt Q6ZN32 1-361)
T2 sequence: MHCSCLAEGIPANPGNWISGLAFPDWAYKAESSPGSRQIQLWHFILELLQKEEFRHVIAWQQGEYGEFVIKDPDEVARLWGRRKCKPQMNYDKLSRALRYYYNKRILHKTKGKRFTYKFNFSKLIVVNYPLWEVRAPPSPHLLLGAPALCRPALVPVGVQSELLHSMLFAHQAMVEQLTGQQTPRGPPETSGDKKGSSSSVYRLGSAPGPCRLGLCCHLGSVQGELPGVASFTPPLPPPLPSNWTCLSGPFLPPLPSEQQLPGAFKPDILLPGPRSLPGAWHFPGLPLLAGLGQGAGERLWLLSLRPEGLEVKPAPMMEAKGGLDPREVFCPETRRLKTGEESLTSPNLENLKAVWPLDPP
Method in brief: as §1

[3] = target: T3, ETS2 (Homo sapiens, UniProt P15036 1-469)
T3 sequence: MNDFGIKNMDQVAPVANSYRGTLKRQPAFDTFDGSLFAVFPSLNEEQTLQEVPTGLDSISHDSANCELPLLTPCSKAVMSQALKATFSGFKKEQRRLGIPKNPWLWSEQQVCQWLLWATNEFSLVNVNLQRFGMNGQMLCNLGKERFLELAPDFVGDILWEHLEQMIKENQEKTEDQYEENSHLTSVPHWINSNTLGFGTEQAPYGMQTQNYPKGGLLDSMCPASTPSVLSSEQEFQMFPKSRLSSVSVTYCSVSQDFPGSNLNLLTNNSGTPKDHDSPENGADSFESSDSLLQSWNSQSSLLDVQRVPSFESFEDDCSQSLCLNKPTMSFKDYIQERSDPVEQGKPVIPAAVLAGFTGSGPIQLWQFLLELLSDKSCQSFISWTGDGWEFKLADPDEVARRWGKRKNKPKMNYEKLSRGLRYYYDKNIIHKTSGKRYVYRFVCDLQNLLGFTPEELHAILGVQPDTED
Method in brief: as §1

[4] = target: T4, SPDEF (Homo sapiens, UniProt O95238 1-335)
T4 sequence: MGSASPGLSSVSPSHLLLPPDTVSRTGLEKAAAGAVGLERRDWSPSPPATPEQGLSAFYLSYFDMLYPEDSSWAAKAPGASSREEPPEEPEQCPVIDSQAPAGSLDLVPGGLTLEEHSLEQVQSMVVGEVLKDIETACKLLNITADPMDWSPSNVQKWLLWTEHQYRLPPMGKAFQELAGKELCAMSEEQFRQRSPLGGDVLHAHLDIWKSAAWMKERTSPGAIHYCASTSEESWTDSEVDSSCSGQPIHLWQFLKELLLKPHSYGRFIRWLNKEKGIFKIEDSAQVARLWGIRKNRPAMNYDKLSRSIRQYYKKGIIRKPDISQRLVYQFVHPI
Method in brief: as §1

[5] = target: T5, ETV7 (Homo sapiens, UniProt Q9Y603 1-341)
T5 sequence: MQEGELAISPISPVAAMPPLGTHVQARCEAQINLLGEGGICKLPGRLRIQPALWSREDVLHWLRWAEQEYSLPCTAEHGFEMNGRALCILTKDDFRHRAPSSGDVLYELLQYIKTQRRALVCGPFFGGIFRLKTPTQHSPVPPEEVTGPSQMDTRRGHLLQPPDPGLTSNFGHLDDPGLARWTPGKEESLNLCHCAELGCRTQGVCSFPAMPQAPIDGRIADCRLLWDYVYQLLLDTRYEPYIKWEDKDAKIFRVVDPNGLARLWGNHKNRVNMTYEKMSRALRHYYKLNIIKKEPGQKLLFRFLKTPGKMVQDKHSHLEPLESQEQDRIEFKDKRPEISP
Method in brief: as §1

[6] = target: T6, ELF5 (Homo sapiens, UniProt Q9UKW6-2 1-255)
T6 sequence: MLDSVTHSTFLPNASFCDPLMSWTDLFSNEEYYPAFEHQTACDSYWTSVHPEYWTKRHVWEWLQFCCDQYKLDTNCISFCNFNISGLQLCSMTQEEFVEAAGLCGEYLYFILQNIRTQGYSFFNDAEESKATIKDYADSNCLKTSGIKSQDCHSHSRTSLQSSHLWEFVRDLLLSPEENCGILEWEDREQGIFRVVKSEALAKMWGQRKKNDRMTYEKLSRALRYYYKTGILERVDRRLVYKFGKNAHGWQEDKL
Method in brief: as §1

[7] = target: T7, ETV3 (Homo sapiens, UniProt P41162-2 1-143)
T7 sequence: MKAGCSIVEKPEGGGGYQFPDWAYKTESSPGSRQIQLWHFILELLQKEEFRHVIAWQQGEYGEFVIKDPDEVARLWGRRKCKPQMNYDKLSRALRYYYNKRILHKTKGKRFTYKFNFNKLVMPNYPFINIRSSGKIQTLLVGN
Method in brief: as §1

[8] = target: ETV6 (Homo sapiens, UniProt P41212 1-452)
ETV6, sequence (P41212 whole entry): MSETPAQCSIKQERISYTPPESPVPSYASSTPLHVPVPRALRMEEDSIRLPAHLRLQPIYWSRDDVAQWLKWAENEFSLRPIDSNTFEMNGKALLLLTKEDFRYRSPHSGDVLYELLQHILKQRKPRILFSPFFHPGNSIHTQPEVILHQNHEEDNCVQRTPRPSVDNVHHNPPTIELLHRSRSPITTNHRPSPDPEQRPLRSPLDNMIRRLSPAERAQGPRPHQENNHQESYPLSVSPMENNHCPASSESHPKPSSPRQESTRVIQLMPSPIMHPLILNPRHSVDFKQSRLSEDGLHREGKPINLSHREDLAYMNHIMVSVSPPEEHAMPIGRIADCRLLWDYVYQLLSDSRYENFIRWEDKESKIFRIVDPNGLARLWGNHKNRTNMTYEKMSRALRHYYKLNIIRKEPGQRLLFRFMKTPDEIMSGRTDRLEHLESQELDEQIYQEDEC
Method in brief: as §1

Sequence | binding signal [1] | binding signal [2] | binding signal [3] | binding signal [4] | binding signal [5] | binding signal [6] | binding signal [7] | binding signal [8]
TTTGGT | 1.49 fold enrichment (6-mer frequency, TF over GST control) | 1.36 fold enrichment (6-mer frequency, TF over GST control) | 1.43 fold enrichment (6-mer frequency, TF over GST control) | 1.28 fold enrichment (6-mer frequency, TF over GST control) | 1.45 fold enrichment (6-mer frequency, TF over GST control) | 1.4 fold enrichment (6-mer frequency, TF over GST control) | 1.39 fold enrichment (6-mer frequency, TF over GST control) | 1.36 fold enrichment (6-mer frequency, TF over GST control)
TCATCG | 1.06 fold enrichment (6-mer frequency, TF over GST control) | 1.08 fold enrichment (6-mer frequency, TF over GST control) |  |  |  |  |  | 
CCCCCG | 1.17 fold enrichment (6-mer frequency, TF over GST control) | 1.13 fold enrichment (6-mer frequency, TF over GST control) | 1.06 fold enrichment (6-mer frequency, TF over GST control) | 1.13 fold enrichment (6-mer frequency, TF over GST control) | 1.05 fold enrichment (6-mer frequency, TF over GST control) | 1.07 fold enrichment (6-mer frequency, TF over GST control) | 1.22 fold enrichment (6-mer frequency, TF over GST control) | 1.12 fold enrichment (6-mer frequency, TF over GST control)
ACCATC | 1.14 fold enrichment (6-mer frequency, TF over GST control) | 1.13 fold enrichment (6-mer frequency, TF over GST control) | 1.12 fold enrichment (6-mer frequency, TF over GST control) | 1.09 fold enrichment (6-mer frequency, TF over GST control) | 1.16 fold enrichment (6-mer frequency, TF over GST control) | 1.06 fold enrichment (6-mer frequency, TF over GST control) | 1.03 fold enrichment (6-mer frequency, TF over GST control) | 1.06 fold enrichment (6-mer frequency, TF over GST control)
GACCTA | 1.09 fold enrichment (6-mer frequency, TF over GST control) | 1.31 fold enrichment (6-mer frequency, TF over GST control) | 1.19 fold enrichment (6-mer frequency, TF over GST control) | 1.13 fold enrichment (6-mer frequency, TF over GST control) | 1.2 fold enrichment (6-mer frequency, TF over GST control) | 1.15 fold enrichment (6-mer frequency, TF over GST control) | 1.07 fold enrichment (6-mer frequency, TF over GST control) | 1.22 fold enrichment (6-mer frequency, TF over GST control)
GAATTG | 1.1 fold enrichment (6-mer frequency, TF over GST control) | 1.07 fold enrichment (6-mer frequency, TF over GST control) | 1.13 fold enrichment (6-mer frequency, TF over GST control) | 1.14 fold enrichment (6-mer frequency, TF over GST control) | 1.22 fold enrichment (6-mer frequency, TF over GST control) | 1.13 fold enrichment (6-mer frequency, TF over GST control) | 1.03 fold enrichment (6-mer frequency, TF over GST control) | 1.06 fold enrichment (6-mer frequency, TF over GST control)
TGTCTC | 1.2 fold enrichment (6-mer frequency, TF over GST control) | 1.3 fold enrichment (6-mer frequency, TF over GST control) | 1.26 fold enrichment (6-mer frequency, TF over GST control) | 1.33 fold enrichment (6-mer frequency, TF over GST control) | 1.16 fold enrichment (6-mer frequency, TF over GST control) | 1.26 fold enrichment (6-mer frequency, TF over GST control) | 1.21 fold enrichment (6-mer frequency, TF over GST control) | 1.22 fold enrichment (6-mer frequency, TF over GST control)
CACTTG | 1.41 fold enrichment (6-mer frequency, TF over GST control) | 1.22 fold enrichment (6-mer frequency, TF over GST control) | 1.32 fold enrichment (6-mer frequency, TF over GST control) | 1.35 fold enrichment (6-mer frequency, TF over GST control) | 1.37 fold enrichment (6-mer frequency, TF over GST control) | 1.33 fold enrichment (6-mer frequency, TF over GST control) | 1.39 fold enrichment (6-mer frequency, TF over GST control) | 1.31 fold enrichment (6-mer frequency, TF over GST control)
ACAATG | 1.12 fold enrichment (6-mer frequency, TF over GST control) | 1.03 fold enrichment (6-mer frequency, TF over GST control) | 1.09 fold enrichment (6-mer frequency, TF over GST control) | 1.03 fold enrichment (6-mer frequency, TF over GST control) | 1.12 fold enrichment (6-mer frequency, TF over GST control) | 1.08 fold enrichment (6-mer frequency, TF over GST control) | 1.11 fold enrichment (6-mer frequency, TF over GST control) | 1.06 fold enrichment (6-mer frequency, TF over GST control)
TGACCT | 1.66 fold enrichment (6-mer frequency, TF over GST control) | 1.83 fold enrichment (6-mer frequency, TF over GST control) | 1.72 fold enrichment (6-mer frequency, TF over GST control) | 1.74 fold enrichment (6-mer frequency, TF over GST control) | 1.75 fold enrichment (6-mer frequency, TF over GST control) | 1.73 fold enrichment (6-mer frequency, TF over GST control) | 1.59 fold enrichment (6-mer frequency, TF over GST control) | 1.66 fold enrichment (6-mer frequency, TF over GST control)
TTACTG | 1.2 fold enrichment (6-mer frequency, TF over GST control) | 1.04 fold enrichment (6-mer frequency, TF over GST control) | 1.09 fold enrichment (6-mer frequency, TF over GST control) | 1.07 fold enrichment (6-mer frequency, TF over GST control) | 1.14 fold enrichment (6-mer frequency, TF over GST control) | 1.02 fold enrichment (6-mer frequency, TF over GST control) | 1.21 fold enrichment (6-mer frequency, TF over GST control) | 1.17 fold enrichment (6-mer frequency, TF over GST control)
CGGAAA | 1.77 fold enrichment (6-mer frequency, TF over GST control) | 2.05 fold enrichment (6-mer frequency, TF over GST control) | 2.07 fold enrichment (6-mer frequency, TF over GST control) | 2.03 fold enrichment (6-mer frequency, TF over GST control) | 1.97 fold enrichment (6-mer frequency, TF over GST control) | 2.58 fold enrichment (6-mer frequency, TF over GST control) | 2.26 fold enrichment (6-mer frequency, TF over GST control) | 2.53 fold enrichment (6-mer frequency, TF over GST control)
TGGTAC | 1.11 fold enrichment (6-mer frequency, TF over GST control) | 1.21 fold enrichment (6-mer frequency, TF over GST control) | 1.19 fold enrichment (6-mer frequency, TF over GST control) | 1.11 fold enrichment (6-mer frequency, TF over GST control) | 1.14 fold enrichment (6-mer frequency, TF over GST control) | 1.14 fold enrichment (6-mer frequency, TF over GST control) | 1.14 fold enrichment (6-mer frequency, TF over GST control) | 1.14 fold enrichment (6-mer frequency, TF over GST control)
CCGCCG | 1.18 fold enrichment (6-mer frequency, TF over GST control) | 1.2 fold enrichment (6-mer frequency, TF over GST control) | 1.22 fold enrichment (6-mer frequency, TF over GST control) | 1.34 fold enrichment (6-mer frequency, TF over GST control) | 1.2 fold enrichment (6-mer frequency, TF over GST control) | 1.31 fold enrichment (6-mer frequency, TF over GST control) | 1.31 fold enrichment (6-mer frequency, TF over GST control) | 1.23 fold enrichment (6-mer frequency, TF over GST control)
CACCCT | 1.09 fold enrichment (6-mer frequency, TF over GST control) | 1.26 fold enrichment (6-mer frequency, TF over GST control) | 1.09 fold enrichment (6-mer frequency, TF over GST control) | 1.13 fold enrichment (6-mer frequency, TF over GST control) | 1.04 fold enrichment (6-mer frequency, TF over GST control) | 1.11 fold enrichment (6-mer frequency, TF over GST control) | 1.24 fold enrichment (6-mer frequency, TF over GST control) | 1.05 fold enrichment (6-mer frequency, TF over GST control)
